Laboratory results taken from the supplement of paper PMC4466140.

How the values were obtained:
Assay in all cases: SPOT peptide array binding signal intensity (averaged, normalized) (arbitrary units (background-subtracted, floor 0; scale differs between SH3 domains)); higher = stronger binding of the SH3 domain to the peptide
AgAbp1 = target: AgAbp1
How it was run: (§1)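 SH3 domains from four yeast species were expressed as GST fusions in E. coli BL21(DE3) and purified on glutathione Sepharose. Each was incubated at 10 μg/ml overnight at 4°C in TBS-based blocking buffer on cellulose membranes bearing synthetic 15-mer peptides, in which serines replaced cysteines. Bound protein was detected with anti-GST antibody, an HRP anti-mouse secondary and luminol, then imaged and quantified with Genespotter. The binding signal is the normalized, background-subtracted spot intensity averaged over replicates, in arbitrary units that are not the same from one domain to another.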

AgBbc1 = target: AgBbc1
How it was run: as §1

AgBem1-D1 = target: AgBem1-D1
How it was run: as §1

AgBzz1-D1 = target: AgBzz1-D1
How it was run: as §1

AgBzz1-D2 = target: AgBzz1-D2
How it was run: as §1

AgCyk3 = target: AgCyk3
How it was run: as §1

AgFus1 = target: AgFus1
How it was run: as §1

AgHof1 = target: AgHof1
How it was run: as §1

AgHse1 = target: AgHse1
How it was run: as §1

AgLsb1 = target: AgLsb1
How it was run: as §1

AgLsb4 = target: AgLsb4
How it was run: as §1

AgMyo5 = target: AgMyo5
How it was run: as §1

AgNbp2 = target: AgNbp2
How it was run: as §1

AgRvs167 = target: AgRvs167
How it was run: as §1

AgSho1 = target: AgSho1
How it was run: as §1

AgSla1-D1-D2 = target: AgSla1-D1-D2
How it was run: as §1

AgSla1-D3 = target: AgSla1-D3
How it was run: as §1

CaAbp1-D1 = target: CaAbp1-D1
How it was run: as §1

CaAbp1-D2 = target: CaAbp1-D2
How it was run: as §1

CaBbc1 = target: CaBbc1
How it was run: as §1

CaBem1-D1 = target: CaBem1-D1
How it was run: as §1

CaBzz1-D1 = target: CaBzz1-D1
How it was run: as §1

CaBzz1-D2 = target: CaBzz1-D2
How it was run: as §1

CaCyk3 = target: CaCyk3
How it was run: as §1

CaFus1 = target: CaFus1
How it was run: as §1

CaHof1 = target: CaHof1
How it was run: as §1

CaHse1 = target: CaHse1
How it was run: as §1

CaLsb1 = target: CaLsb1
How it was run: as §1

CaLsb4 = target: CaLsb4
How it was run: as §1

CaMyo5 = target: CaMyo5
How it was run: as §1

CaNbp2 = target: CaNbp2
How it was run: as §1

CaRvs167 = target: CaRvs167
How it was run: as §1

CaRvs167-3 = target: CaRvs167-3
How it was run: as §1

CaSho1 = target: CaSho1
How it was run: as §1

CaSla1-D1-D2 = target: CaSla1-D1-D2
How it was run: as §1

CaSla1-D3 = target: CaSla1-D3
How it was run: as §1

ScAbp1 = target: ScAbp1
How it was run: as §1

ScBbc1 = target: ScBbc1
How it was run: as §1

ScBem1-D1 = target: ScBem1-D1
How it was run: as §1

ScBzz1-D1 = target: ScBzz1-D1
How it was run: as §1

ScBzz1-D2 = target: ScBzz1-D2
How it was run: as §1

ScCyk3 = target: ScCyk3
How it was run: as §1

ScFus1 = target: ScFus1
How it was run: as §1

ScHof1 = target: ScHof1
How it was run: as §1

ScHse1 = target: ScHse1
How it was run: as §1

ScLsb1 = target: ScLsb1
How it was run: as §1

ScLsb2 = target: ScLsb2
How it was run: as §1

ScLsb3 = target: ScLsb3
How it was run: as §1

ScLsb4 = target: ScLsb4
How it was run: as §1

ScMyo3 = target: ScMyo3
How it was run: as §1

ScMyo5 = target: ScMyo5
How it was run: as §1

ScNbp2 = target: ScNbp2
How it was run: as §1

ScPex13 = target: ScPex13
How it was run: as §1

ScRvs167 = target: ScRvs167
How it was run: as §1

ScSho1 = target: ScSho1
How it was run: as §1

ScSla1-D1-D2 = target: ScSla1-D1-D2
How it was run: as §1

ScSla1-D3 = target: ScSla1-D3
How it was run: as §1

SpAbp1-D1 = target: SpAbp1-D1
How it was run: as §1

SpBbc1 = target: SpBbc1
How it was run: as §1

SpBzz1-D1 = target: SpBzz1-D1
How it was run: as §1

SpBzz1-D2 = target: SpBzz1-D2
How it was run: as §1

SpCyk3 = target: SpCyk3
How it was run: as §1

SpHof1 = target: SpHof1
How it was run: as §1

SpHof1-2 = target: SpHof1-2
How it was run: as §1

SpHof1-3 = target: SpHof1-3
How it was run: as §1

SpHse1 = target: SpHse1
How it was run: as §1

SpLsb1 = target: SpLsb1
How it was run: as §1

SpLsb4 = target: SpLsb4
How it was run: as §1

SpMyo1 = target: SpMyo1
How it was run: as §1

SpNbp2 = target: SpNbp2
How it was run: as §1

SpPex13 = target: SpPex13
How it was run: as §1

SpRvs167 = target: SpRvs167
How it was run: as §1

SpSla1-D1-D2 = target: SpSla1-D1-D2
How it was run: as §1

SpSla1-D3 = target: SpSla1-D3
How it was run: as §1

DRIRMFIRFPKFLLE
SPOT peptide array binding signal intensity (AgAbp1): 9.5 | SPOT peptide array binding signal intensity (AgBbc1): 5 | SPOT peptide array binding signal intensity (AgBem1-D1): 153 | SPOT peptide array binding signal intensity (AgBzz1-D1): 12 | SPOT peptide array binding signal intensity (AgBzz1-D2): 20 | SPOT peptide array binding signal intensity (AgCyk3): 5.5 | SPOT peptide array binding signal intensity (AgFus1): 524 | SPOT peptide array binding signal intensity (AgHof1): 27.5 | SPOT peptide array binding signal intensity (AgHse1): 1880 | SPOT peptide array binding signal intensity (AgLsb1): 1 | SPOT peptide array binding signal intensity (AgLsb4): 105 | SPOT peptide array binding signal intensity (AgMyo5): 0.5 | SPOT peptide array binding signal intensity (AgNbp2): 278 | SPOT peptide array binding signal intensity (AgRvs167): 4.33 | SPOT peptide array binding signal intensity (AgSho1): 132 | SPOT peptide array binding signal intensity (AgSla1-D1-D2): 236 | SPOT peptide array binding signal intensity (AgSla1-D3): 5.5 | SPOT peptide array binding signal intensity (CaAbp1-D1): 470 | SPOT peptide array binding signal intensity (CaAbp1-D2): 318 | SPOT peptide array binding signal intensity (CaBbc1): 22.2 | SPOT peptide array binding signal intensity (CaBem1-D1): 27 | SPOT peptide array binding signal intensity (CaBzz1-D1): 4 | SPOT peptide array binding signal intensity (CaBzz1-D2): 6.75 | SPOT peptide array binding signal intensity (CaCyk3): 30.5 | SPOT peptide array binding signal intensity (CaFus1): 1830 | SPOT peptide array binding signal intensity (CaHof1): 0.5 | SPOT peptide array binding signal intensity (CaHse1): 191 | SPOT peptide array binding signal intensity (CaLsb1): 0.5 | SPOT peptide array binding signal intensity (CaLsb4): 108 | SPOT peptide array binding signal intensity (CaMyo5): 42.5 | SPOT peptide array binding signal intensity (CaNbp2): 1050 | SPOT peptide array binding signal intensity (CaRvs167): 238 | SPOT peptide array binding signal intensity (CaRvs167-3): 413 | SPOT peptide array binding signal intensity (CaSho1): 1280 | SPOT peptide array binding signal intensity (CaSla1-D1-D2): 67 | SPOT peptide array binding signal intensity (CaSla1-D3): 182 | SPOT peptide array binding signal intensity (ScAbp1): 52.5 | SPOT peptide array binding signal intensity (ScBbc1): 1.5 | SPOT peptide array binding signal intensity (ScBem1-D1): 3 | SPOT peptide array binding signal intensity (ScBzz1-D1): 16 | SPOT peptide array binding signal intensity (ScBzz1-D2): 12.5 | SPOT peptide array binding signal intensity (ScCyk3): 62 | SPOT peptide array binding signal intensity (ScFus1): 601 | SPOT peptide array binding signal intensity (ScHof1): 1.25 | SPOT peptide array binding signal intensity (ScHse1): 1400 | SPOT peptide array binding signal intensity (ScLsb1): ≤ 0 | SPOT peptide array binding signal intensity (ScLsb2): ≤ 0 | SPOT peptide array binding signal intensity (ScLsb3): 87 | SPOT peptide array binding signal intensity (ScLsb4): 19 | SPOT peptide array binding signal intensity (ScMyo3): 1 | SPOT peptide array binding signal intensity (ScMyo5): 1 | SPOT peptide array binding signal intensity (ScNbp2): 356 | SPOT peptide array binding signal intensity (ScPex13): 14.8 | SPOT peptide array binding signal intensity (ScRvs167): 22.7 | SPOT peptide array binding signal intensity (ScSho1): 870 | SPOT peptide array binding signal intensity (ScSla1-D1-D2): 48.5 | SPOT peptide array binding signal intensity (ScSla1-D3): 69 | SPOT peptide array binding signal intensity (SpAbp1-D1): 334 | SPOT peptide array binding signal intensity (SpBbc1): 2.5 | SPOT peptide array binding signal intensity (SpBzz1-D1): 103 | SPOT peptide array binding signal intensity (SpBzz1-D2): 5.5 | SPOT peptide array binding signal intensity (SpCyk3): 16 | SPOT peptide array binding signal intensity (SpHof1): 264 | SPOT peptide array binding signal intensity (SpHof1-2): 35.8 | SPOT peptide array binding signal intensity (SpHof1-3): 1130 | SPOT peptide array binding signal intensity (SpHse1): 1300 | SPOT peptide array binding signal intensity (SpLsb1): 1.25 | SPOT peptide array binding signal intensity (SpLsb4): 139 | SPOT peptide array binding signal intensity (SpMyo1): 10.8 | SPOT peptide array binding signal intensity (SpNbp2): 957 | SPOT peptide array binding signal intensity (SpPex13): 38 | SPOT peptide array binding signal intensity (SpRvs167): 40.3 | SPOT peptide array binding signal intensity (SpSla1-D1-D2): ≤ 0 | SPOT peptide array binding signal intensity (SpSla1-D3): 49
